{"source": "PubChem BioAssay (NCI)", "note": "Compounds without any hit were thinned out: in the full panel of roughly 83,000, 20% have a hit.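 Values shown are percent growth following 48 h exposure of cells in 96-well plates to a single concentration of compound; below 10 was considered active.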 Unmarked numbers belong to inactive results. The source made the active and inactive calls."}
{"tested_on": "MDA-MB-468 breast", "experiment": "NCI-60 one-dose screen, 48 h (100 = growth as untreated, 0 = no growth, -100 = all killed)", "conditions": "10 µM unless noted"}
{"molecule": "CN(Cc1ccccc1)S(=O)(=O)/N=C1\\NC(=O)NC1=C(Cl)Cl", "growth": "22.3%"}
{"molecule": "Clc1ccc2c(c1)NC1(CCSc3ccccc31)n1nccc1-2", "note": "(stereo not given)", "growth": "106%"}
{"molecule": "CCn1cnc(C[C@H](NC(=O)[C@@H](NC(=O)Nc2cc(C(F)(F)F)cc(C(F)(F)F)c2)C(C)(C)C)C(=O)OC)c1", "growth": "-75.6% [100 µM] (active)"}
{"molecule": "NC(=O)N/N=C\\c1ccco1", "growth": "119%"}
{"molecule": "CN(C)CCOc1nc2ccccc2c2c1-c1ccc(Cl)cc1C2=O", "growth": "-51.1% (active)"}
{"molecule": "COc1cc(/C=C2\\CCC/C(=C\\c3cc(CN4CCCC4)c(O)c(OC)c3)C2=O)cc(CN2CCCC2)c1O", "growth": "67.2%"}
{"molecule": "Cc1ccc(S(=O)(=O)NCCCNc2nc(Nc3ccc(N4CCN(C)CC4)cc3)nc3ccsc23)cc1", "growth": "12.3%"}
{"molecule": "O=C(CCCCCCN1CC(=O)N2[C@@H](c3ccc(Cl)s3)c3[nH]c4ccccc4c3C[C@H]2C1=O)NO", "growth": "30.7%"}
{"molecule": "CN1CCN(CC#CCn2c3c(c4ccccc42)C[C@]2(C)[C@H]4CC[C@@H]5[C@H]6[C@H]7OC(=O)[C@@]6(CCC7(C)C)CC[C@@]5(C)[C@]4(C)CC[C@H]2C3(C)C)CC1", "growth": "93.9%"}
{"molecule": "Cc1ccc(NCN2C(=O)c3ccccc3C2=O)c(C)n1", "growth": "98.5%"}
{"molecule": "O=C1CC(c2ccccc2)Cc2nc3ccc(Cl)cc3cc21", "note": "(stereo not given)", "growth": "10.2%"}
{"molecule": "Cc1ccc2c(n1)C(=O)C(Cl)=C(Nc1ccccc1C(=O)OC(C)(C)C)C2=O", "growth": "-76.5% (active)"}
{"molecule": "Cc1nc2nc(C(F)(F)F)[nH]c2nc1C", "growth": "102%"}
{"molecule": "OC(CNC1CCCCC1)Cn1c2ccc(I)cc2c2cc(I)ccc21", "note": "(stereo not given)", "growth": "67.4%"}
{"molecule": "COc1ccc(C(=O)/C=C/c2cc3ccccc3n3nnnc23)cc1", "growth": "96.8%"}
{"molecule": "Cc1c(C(=O)NCCN2CCOCC2)cn2ncnc(Oc3ccc(NC(=O)Nc4ccc(Cl)c(C(F)(F)F)c4)cc3)c12", "growth": "-10.4% (active)"}
{"molecule": "CC(C)c1ccc(-n2c(=S)[nH]c3sc4cc(O)ccc4c3c2=O)cc1", "growth": "96.5%"}
{"molecule": "COc1ccc(/C=C/C(=O)c2ccc(NC(=O)CN3CCN(c4cc5c(cc4F)c(=O)c(C(=O)O)cn5C4CC4)CC3)cc2)cc1", "growth": "99.1%"}
{"molecule": "Cc1cnc([C@]23CC[C@@H](C)[C@H](C)[C@H]2C2=CC[C@@H]4[C@@]5(C)Cc6c([nH]c7ccccc67)C(C)(C)[C@@H]5CC[C@@]4(C)[C@]2(C)CC3)o1", "growth": "90.6% [100 µM]"}
{"molecule": "COc1cccc(-c2nc3sccn3c2-c2ccnc(NCCNC(=O)c3ccccc3)n2)c1", "growth": "79.4%"}
{"molecule": "CCOC(=O)c1cc(C(=O)c2ccc(O)c(O)c2)n2ccc(-c3ccn4c(C(=O)c5ccc(O)c(O)c5)cc(C(=O)OCC)c4c3)cc12", "growth": "112%"}
{"molecule": "Cc1c(Cl)cc(-n2c(=O)c3ccccc3c3ccccc3c2=O)cc1Cl", "growth": "128%"}
{"molecule": "NC(=O)Nc1ccc2ncnc(Nc3ccc(Cl)cc3)c2c1", "growth": "-7.15% (active)"}
{"molecule": "CCOC(=O)c1ccc(C(C)(C)C)cc1", "growth": "107%"}
{"molecule": "COc1ccc(C2=C(CN)C(O)NC(=NCC(=O)c3ccc4ccccc4c3)N2)cc1", "note": "(stereo not given)", "growth": "118%"}
{"molecule": "Cc1ccc(-c2nc([P+](c3ccccc3)(c3ccccc3)c3ccccc3)c(Nc3ccccc3)o2)cc1", "growth": "-41.8% (active)"}
{"molecule": "O=C1Nc2ccccc2/C1=C/c1cccs1", "growth": "-20.2% (active)"}
{"molecule": "NC(=S)N1N=C(c2ccc(Cl)cc2)CC1c1cc2ccccc2[nH]c1=O", "note": "(stereo not given)", "growth": "111%"}
{"molecule": "C=C(c1ccc(C(=O)O)c(F)c1)c1cc2c(cc1C)C(C)(C)CCC2(C)C", "growth": "97.6%"}
{"molecule": "CCN=C1C=CC(=C(c2ccc(N(CC)CC)cc2)c2ccc(N(CC)CC)cc2)c2ccccc21", "growth": "-74.1% (active)"}
{"molecule": "NC(=O)c1cc(I)ccc1NC(=O)COc1ccc(Cl)cc1Cl", "growth": "71.7%"}
{"molecule": "Nc1c(C(=O)Nc2cccc(Cl)c2)sc2nc3c(cc12)C(O)CCC3", "note": "(stereo not given)", "growth": "39.5%"}
{"molecule": "CCOC(=O)C12CCCC1=CC(=O)CC2", "note": "(stereo not given)", "growth": "110%"}
{"molecule": "C=C(C)[C@@H]1CC[C@]2(C(=O)N3CCN(C)CC3)CC[C@]3(C)[C@H](CC[C@@H]4[C@@]5(C)CC[C@H](OC(=O)c6ccccc6C(=O)O)C(C)(C)[C@@H]5CC[C@]43C)[C@@H]12", "growth": "107%"}
{"molecule": "O=C1CN(CCN2CC(=O)NC(=O)C2)CC(=O)N1", "growth": "94.8%"}
{"molecule": "O=C(CSc1nc2ccccc2c(=O)n1-c1ccccc1)Nc1ccc(-c2nc3ccc([N+](=O)[O-])cc3[nH]2)cc1", "growth": "81.5%"}
{"molecule": "O=Nc1c(O)c(Cl)cc2ccccc12", "growth": "-7.81% (active)"}
{"molecule": "COc1cc2ncnc(Nc3ccc4c(cnn4C(=O)Nc4ccccc4)c3)c2cc1OC", "growth": "52%"}
{"molecule": "O=C1NC(=O)C(c2coc3cc(Br)ccc23)=C1c1c[nH]c2ccccc12", "growth": "3.29% (active)"}
{"molecule": "COc1cc2oc(-c3cccc(C(=O)N[C@@H](CC(C)C)C(=O)OC(C)(C)C)c3)cc(=O)c2c(OC)c1OC", "growth": "85.6%"}
